Screening data as filed in PubChem BioAssay.
Anthrax LF prot – inhibitors of Bacillus anthracis lethal factor protease. inhibition, % at 10 µM. multiplex microsphere protease cleavage assay, LF. 360,000 compounds, 0.12% hits; also: plate controls were buffer without enzyme for full effect and enzyme alone for no effect
Target sequence (P15917 whole entry, looked up): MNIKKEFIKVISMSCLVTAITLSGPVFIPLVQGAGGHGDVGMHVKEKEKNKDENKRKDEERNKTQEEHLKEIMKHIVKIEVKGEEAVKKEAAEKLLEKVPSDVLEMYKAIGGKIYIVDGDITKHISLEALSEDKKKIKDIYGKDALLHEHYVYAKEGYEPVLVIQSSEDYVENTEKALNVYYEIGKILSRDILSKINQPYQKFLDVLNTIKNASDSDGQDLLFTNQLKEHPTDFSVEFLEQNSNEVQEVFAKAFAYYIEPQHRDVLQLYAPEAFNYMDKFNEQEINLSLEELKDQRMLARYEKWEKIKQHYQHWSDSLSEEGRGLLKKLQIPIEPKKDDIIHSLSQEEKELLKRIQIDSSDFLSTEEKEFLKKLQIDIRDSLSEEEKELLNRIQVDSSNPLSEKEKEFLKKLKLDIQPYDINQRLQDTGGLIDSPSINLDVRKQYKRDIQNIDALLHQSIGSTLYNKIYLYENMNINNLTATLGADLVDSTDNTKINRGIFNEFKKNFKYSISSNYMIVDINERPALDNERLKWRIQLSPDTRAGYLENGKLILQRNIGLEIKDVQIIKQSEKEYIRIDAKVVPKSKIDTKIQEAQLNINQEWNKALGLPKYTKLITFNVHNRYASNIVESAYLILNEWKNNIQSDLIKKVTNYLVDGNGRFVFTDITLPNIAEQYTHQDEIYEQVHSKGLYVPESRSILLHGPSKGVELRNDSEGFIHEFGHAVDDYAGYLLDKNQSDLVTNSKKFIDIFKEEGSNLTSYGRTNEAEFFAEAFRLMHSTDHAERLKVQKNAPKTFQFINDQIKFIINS
MazF activator – increases E. coli MazEF RNase cleavage of RNA; FAM/BHQ RNA-DNA oligo cleavage fluorescence, 5 h; activation, % at 20 µM; AID 504720; P0AE70; 350,000 compounds, 0.32% hits; in the data active = activation above about 50%
VHR inh abs – DUSP3 (human) phosphatase inhibition; P51452; recombinant VHR phosphatase, pNPP absorbance; inhibition, % at 13.3 µM; 290,000 compounds, 0.52% hits; in the data active = inhibition above about 50%
Bead autofluor – flagged as autofluorescent in microsphere protease counterscreen; compound autofluorescence counterscreen, microsphere flow cytometry; active compounds read high; fluorescence intensity (concentration not given with the values); 360,000 compounds, 3.1% hits; in the data active = fluorescence intensity above about 16000; inconclusive = no clear call, values can overlap the other calls
BoNT F protease – inhibitors of Botulinum neurotoxin F light chain protease. Multiplex microsphere protease cleavage assay, flow cytometry. inhibition, % at 10 µM. 360,000 compounds, 0.22% hits; in the data active = inhibition above about 35%, passing the limit was not always enough; inconclusive = no clear call, values can overlap the other calls; also: plate controls were buffer without enzyme for full effect and enzyme alone for no effect
BoNT A protease – blocks Botulinum neurotoxin A light chain protease; multiplex microsphere protease substrate cleavage, flow cytometry; inhibition, % at 10 µM; 360,000 compounds, 0.17% hits; also: plate controls were buffer without enzyme for full effect and enzyme alone for no effect
* hit, by the source's call; u = inconclusive; x = not tested or not shown. A selection: hits, their analogues and other compounds. The true share with any hit is near 4.1%. Rule as the data show it, unless noted: active = inhibition above about 30%; inconclusive = no clear call, values can overlap the other calls; inactive = below that.

SMILES	Anthrax LF prot	MazF activator	VHR inh abs	Bead autofluor	BoNT F protease	BoNT A protease
Cc1ccc(S(=O)(=O)N2CCN(S(=O)(=O)N3CCOCC3)CC2)cc1C	-3.0	3.8	-8.8	16305*	4.3	-0.5
CSc1ncccc1C(=O)N1CCN(S(=O)(=O)c2ccccc2)CC1	-1.6	3.1	58.5*	6067	1.5	-0.8
O=C(Oc1cccnc1)c1ccco1	-1.7	14.7	-3.8	3936	-21.5	-0.2
CSc1ccccc1NC(=O)c1cc(-c2cccs2)on1	-0.9	-4.2	23.5	24196*	2.3	u
O=C(NN1C(=O)c2ccccc2NC1c1ccc([N+](=O)[O-])o1)c1ccc(Br)cc1 (stereo not drawn)	-0.6	63.6*	7.6	4328	3.5	0.0
CSc1ncccc1C(=O)N1CCC1(C)C(=O)NC(C)C (stereo not drawn)	-5.4	x	x	3901	10.0	-0.3
O=C(CN1CCCCC1)Nc1cccc(Oc2ccccc2)c1	0.6	1.7	-9.8	23011*	-5.7	-2.2
CCn1c(O)c(/C=N/N=C/c2ccccc2)c2ccc(C3=NNC(=O)CC3)cc21	-1.5	747.1*	9.9	22930*	0.0	1.5
COc1ccccc1-c1cc(C(=O)Nc2ccc(F)cc2F)no1	-6.4	-6.5	3.6	20081*	5.1	4.9
N/C(=N\OC(=O)c1ccc(Cl)cc1)c1ccccn1	0.4	-4.5	10.5	21717*	8.4	u
CC1(C(=O)NS(=O)(=O)C2CC2)CCCN(C(=O)c2ccc(F)cc2Cl)C1 (stereo not drawn)	-9.2	x	x	3618	-0.2	-0.7
O=C(Nc1cccnc1)c1cc(-c2cccnc2)nc2ccc(Br)cc12	1.7	-0.4	6.2	21271*	2.1	3.5
CC1CN(S(=O)(=O)c2cc(C(=O)NCCCN3CCCC3=O)ccc2Cl)CC(C)O1 (stereo not drawn)	1.0	-0.4	x	4278	18.4	4.0
Cc1nnc2c3ccccc3c(-c3cccc4ccccc34)nn12	-5.7	9.1	2.7	19934*	7.8	u
O=C(Nc1ccc(F)cc1F)c1ccc(-n2cccn2)nc1	-1.6	-4.4	19.7	4024	-4.8	-0.3
Cc1ccc2nc(-c3cccc(NC(=O)c4ccc5c(c4)OCCO5)c3)oc2c1	-5.0	-46.9	8.6	21708*	-4.0	u
CCN(C(=O)COC(=O)CCC(=O)c1ccccc1)c1c(N)n(Cc2ccccc2)c(=O)[nH]c1=O	-2.9	-12.8	x	8812	-7.4	1.1
Cc1ccc(SCC(=O)Nc2ccc3c(c2)C(=O)N(C)C3=O)cc1	-1.2	11.5	25.2	5526	4.2	-0.4
CCCCNC(=O)Nc1ccccc1C(=O)Nc1ccc(OC)cc1	-0.7	-4.9	26.4	2230	4.7	0.2
CCC(=O)Nc1cc(C(=O)OCC(=O)c2ccc(Cl)cc2Cl)ccc1C	-11.1	-3.6	23.5	6011	-4.9	-0.1
Cn1c(-c2cc3ccc(OC(=O)C(C)(C)C)cc3oc2=O)nc2ccccc21	0.1	8.4	44.7	16715*	1.1	-0.1
CCN(CC)CCCCOc1ccccc1OC	-1.5	-2.9	-0.1	20460*	-0.6	0.6
COc1ccc(CNC(=O)C(C)OC(=O)CN2C(=O)COc3ccccc32)cc1 (stereo not drawn)	-9.5	-1.1	11.8	3945	13.8	-4.5
Nc1nnc(-c2ccccc2)s1	-1.8	-0.4	-16.4	23348*	-1.9	-1.9
COc1ccc(CC(=O)Nc2ccc(S(=O)(=O)Nc3nc(C)cc(C)n3)cc2)cc1	-5.1	-6.8	35.0	19652*	2.7	2.2
SMILES	Anthrax LF prot	MazF activator	VHR inh abs	Bead autofluor	BoNT F protease	BoNT A protease
COC(=O)c1cc(C)c(C)cc1NC1OC(CO)C(O)C1O (stereo not drawn)	-9.7	10.6	x	3001	3.3	0.4
Cc1cccc(S(=O)(=O)c2c(N)n(/N=C/c3ccccc3)c3nc4ccccc4nc23)c1	-0.4	-11.5	3.6	16348*	-1.6	-0.5
COC(=O)c1cc2sccc2n1Cc1ccc(C)cc1	-0.4	-4.3	18.6	24673*	-2.8	-1.9
O=C(c1ccccc1)c1ccc(OCC(O)CNCc2cccc(Cl)c2)cc1 (stereo not drawn)	-13.5	0.8	28.0	3847	-32.4	-1.1
O=C(COC(=O)c1cnc(Cl)c(Cl)c1)NC1CCCC1	0.5	5.4	x	3038	3.7	-0.6
Cc1cccc(C(=O)Nc2cccc3cccnc23)c1	8.1	5.4	23.3	3902	-4.8	0.3
COc1ccc(OCCNC(=O)c2ccc3nc(C)c(N(C)C(=O)CCc4ccccc4)n3c2)cc1	-5.1	x	x	3530	-0.7	-0.7
COc1ccc(CCC(=O)NNC(=O)c2cc(Cl)ccc2OC)cc1	-1.1	9.4	31.7	3714	-20.2	-6.2
ONC(=Nc1ccc(Cl)cc1)c1ccc(Cl)cc1	-8.3	-4.4	7.2	24126*	-3.8	-1.0
COc1cccc(OCCNS(=O)(=O)c2ccccc2[N+](=O)[O-])c1	-10.7	2.5	x	3573	1.4	0.1
COC(=O)c1oc2ccc(Br)cc2c1-n1cccc1	-13.4	-3.8	8.1	2560	-1.4	0.1
COC(=O)c1c(S(N)(=O)=O)c2ccccc2n1C	-2.8	-5.5	11.7	21700*	-5.3	-2.2
CCOc1ccc(C(=O)Nc2c3c(nn2-c2ccc(F)cc2)CS(=O)C3)cc1 (stereo not drawn)	-1.3	-2.2	24.9	4478	-12.8	-0.1
C[C@@H]1COc2cc(N(C)CCO)ccc2S(=O)(=O)N1	-6.7	x	x	4777	-8.7	-0.6
COc1ccc(N2CCN(c3nc4c(C)cccn4c(=O)c3C=C(C#N)C#N)CC2)cc1	-11.8	6.3	-3.8	3693	-9.2	-1.6
COc1ccc(C2CC(=O)N3C(=C2C#N)SCC3(O)c2ccccc2)cc1 (stereo not drawn)	-3.7	-8.1	23.5	19377*	2.2	2.9
COC(=O)c1cc(NC(=O)c2ccc(OC)cc2)c(=O)oc1C	-0.2	-0.6	9.3	4881	-4.4	-0.8
O=C(c1ccc2nc3ccc(Cl)cc3c(=O)n2c1)N1CCOCC1	-0.2	-3.9	5.4	21084*	-0.3	-1.7
C/C(=N\Nc1nc(N)cc(Cl)n1)c1cccc(N)c1	-1.3	-1.4	8.1	2354	3.5	0.1
O=C(Oc1ccc2c(=O)c(Oc3ccc4ccccc4c3)coc2c1)c1cncc(Br)c1	1.0	-11.2	-15.0	4480	35.7*	0.2
Cc1nn(Cc2c(F)c(F)c(F)c(F)c2F)c(C)c1NC(=O)c1ccc(COc2ccccc2Cl)cc1	-4.4	-8.3	13.1	8005	2.3	-0.6
CCc1ccc(C(C)NC(=O)/C=C/c2ccc(Br)cc2)cc1 (stereo not drawn)	-1.1	0.5	6.9	22674*	1.7	-0.8
